The list shows a part of the results. How many sequences the whole screen found active is unknown.
Target: furin, P09958
Test: furin cleavage Z-score vs untreated control; higher = more cleavage, active = 3.5 or more, inactive = 1 or less, 8 variable residues between constant flanks
In short: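 In 50 mM HEPES pH 7.5 with CaCl2 and NaCl, purified furin was incubated with bead-anchored 8-mer peptide–cDNA fusions at 1:10 enzyme:substrate in 0.01 ml. Incubation times were 7.5, 15 and 30 min. DNA set free by cleavage was adapter-tagged by PCR and sequenced, with read counts taken as abundance. Log counts relative to furin-free reactions, after lowess adjustment and median absolute deviation scaling, form the cleavage Z-score.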

Chain of furin, P09958 (P09958 whole entry): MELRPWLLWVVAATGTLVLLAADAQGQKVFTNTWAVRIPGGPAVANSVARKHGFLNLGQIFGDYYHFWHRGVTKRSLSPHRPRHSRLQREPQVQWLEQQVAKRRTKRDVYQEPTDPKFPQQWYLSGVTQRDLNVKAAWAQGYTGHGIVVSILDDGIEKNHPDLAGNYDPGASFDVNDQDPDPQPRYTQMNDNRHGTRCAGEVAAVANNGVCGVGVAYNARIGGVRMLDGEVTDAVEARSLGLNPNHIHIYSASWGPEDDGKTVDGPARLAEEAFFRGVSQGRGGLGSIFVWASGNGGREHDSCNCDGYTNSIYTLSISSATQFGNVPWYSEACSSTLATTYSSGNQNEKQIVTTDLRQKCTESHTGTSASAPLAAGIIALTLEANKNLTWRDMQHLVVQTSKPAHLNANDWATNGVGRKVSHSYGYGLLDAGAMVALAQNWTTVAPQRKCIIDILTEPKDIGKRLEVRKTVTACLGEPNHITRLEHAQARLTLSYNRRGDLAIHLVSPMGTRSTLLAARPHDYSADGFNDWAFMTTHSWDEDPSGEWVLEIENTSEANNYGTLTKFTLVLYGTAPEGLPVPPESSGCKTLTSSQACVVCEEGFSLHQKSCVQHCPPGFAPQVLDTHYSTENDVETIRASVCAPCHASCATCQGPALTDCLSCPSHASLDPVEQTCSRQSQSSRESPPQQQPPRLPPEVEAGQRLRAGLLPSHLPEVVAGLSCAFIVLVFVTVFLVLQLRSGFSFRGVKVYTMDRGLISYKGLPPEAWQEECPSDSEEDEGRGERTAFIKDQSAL

Row | Sequence | furin cleavage Z-score (7.5 min) | furin cleavage Z-score (15 min) | furin cleavage Z-score (30 min)
1 | CAEVETSTWVAGNASASA [HC2192] | -0.139 (inactive) | -0.872 (inactive) | -0.676 (inactive)
2 | CAEVVVSTWVAGNASASA [HC123] | 0.0781 (inactive) | -2.67 (inactive) | -0.513 (inactive)
3 | CAYMNRRRRHAGNASASA [FS-320] | 5.9 (active) | 7.94 (active) | 6.26 (active)
4 | CAPISRRRRHAGNASASA [FS-69] | 10.5 (active) | 12.1 (active) | 10.2 (active)
5 | CAVALRRRRHAGNASASA [FS-1577] | 11.1 (active) | 12.6 (active) | 9.5 (active)
6 | CAVILLMCAVAGNASASA [HC597] | -0.0828 (inactive) | -1.86 (inactive) | -1.55 (inactive)
7 | CAETMRRRRHAGNASASA [FS-928] | 10.4 (active) | 11.7 (active) | 10 (active)
8 | CAELITSCSSAGNASASA [HC1551] | -0.448 (inactive) | 0.888 (inactive) | -0.654 (inactive)
9 | CACRASGVLTAGNASASA [HC1510] | -0.191 (inactive) | -0.919 (inactive) | -0.424 (inactive)
10 | CAPVVTSTWVAGNASASA [HC2159] | 0.805 (inactive) | 0.48 (inactive) | 0.275 (inactive)
11 | CAEVFCVQPEAGNASASA [HC1442] | -0.865 (inactive) | -0.957 (inactive) | -0.965 (inactive)
12 | CAMMSRIFRHAGNASASA [FS-1236] | -0.468 (inactive) | -0.194 (inactive) | 1.99
13 | CAMKIRRRRHAGNASASA [FS-275] | 6.27 (active) | 6.38 (active) | 5.11 (active)
14 | CAVACCSMSYAGNASASA [HC2003] | -0.939 (inactive) | 1.22 | 0.305 (inactive)
15 | CARMKRESLMAGNASASA [FS-3228] | 9.24 (active) | 10.5 (active) | 11.4 (active)
16 | CARMKRILQRAGNASASA [FS-2720] | 0.0731 (inactive) | 1.31 | 0.696 (inactive)
17 | CAEAADAILHAGNASASA [HC268] | 1.3 | -1.15 (inactive) | 0.548 (inactive)
18 | CARMKRYILHAGNASASA [FS-2222] | 2.82 | 6.82 (active) | 8.57 (active)
19 | CARKKKEEEMAGNASASA [FS-2264] | -1.03 (inactive) | -1.15 (inactive) | -0.39 (inactive)
20 | CARMKREDLNAGNASASA [FS-2718] | 11.1 (active) | 11.1 (active) | 9.09 (active)
21 | CARMKRVWDRAGNASASA [FS-2722] | 2.92 | -0.324 (inactive) | 0.97 (inactive)
22 | CARMKREITTAGNASASA [FS-2047] | 9.07 (active) | 9.89 (active) | 7.88 (active)

Row | Sequence | furin cleavage Z-score (7.5 min) | furin cleavage Z-score (15 min) | furin cleavage Z-score (30 min)
23 | CATTPCTGSWAGNASASA [HC76] | 0.592 (inactive) | 0.698 (inactive) | 0.31 (inactive)
24 | CAKQKALGLLAGNASASA [HC1025] | -0.454 (inactive) | 1.56 | 0.147 (inactive)
25 | CALLLAAGVGAGNASASA [HC1659] | -1.34 (inactive) | -0.972 (inactive) | 0.0513 (inactive)
26 | CADREVVTSTAGNASASA [HC2293] | 0.73 (inactive) | -0.878 (inactive) | 0.0278 (inactive)
27 | CANVDQDLVGAGNASASA [HC712] | -0.364 (inactive) | -0.928 (inactive) | 0.183 (inactive)
28 | CARHRARSVRAGNASASA [HC1621] | 5.03 (active) | 5.34 (active) | 5.83 (active)
29 | CARALAHGVRAGNASASA [HC235] | -1.61 (inactive) | -0.489 (inactive) | -0.193 (inactive)
30 | CARHRRQIDRAGNASASA [FU5] | 8.52 (active) | 9.09 (active) | 7.54 (active)
31 | CARHRRTPDRAGNASASA [FS-2555] | 3.94 (active) | 6.66 (active) | 4.45 (active)
32 | CACSQHLPYIAGNASASA [HC1016] | -1.19 (inactive) | -4.19 (inactive) | -2.45 (inactive)
33 | CAGPLLCPAGAGNASASA [HC744] | -0.656 (inactive) | -1.61 (inactive) | -1.61 (inactive)
34 | CATTPCSAHLAGNASASA [HC2478] | 0.336 (inactive) | 0.111 (inactive) | -0.164 (inactive)
35 | CAVVCCSESYAGNASASA [HC2052] | -0.759 (inactive) | -0.905 (inactive) | -0.208 (inactive)
36 | CAQRRRSIRDAGNASASA [FS-287] | 14.8 (active) | 16.3 (active) | 11.3 (active)
37 | CAQRRRPTRPAGNASASA [FS-371] | -1.13 (inactive) | 0.703 (inactive) | -0.42 (inactive)
38 | CAIPCRSIRDAGNASASA [FS-668] | 4.89 (active) | 6.2 (active) | 5.07 (active)
39 | CASTTCSAHLAGNASASA [HC2518] | -0.961 (inactive) | -1.68 (inactive) | -0.439 (inactive)
40 | CAKTSERSQPAGNASASA [HC186] | 2.56 | -0.461 (inactive) | 0.776 (inactive)
41 | CAGESRSRRRAGNASASA [FS-329] | 2.73 | 3.06 | 3.66 (active)
42 | CARVKRSRRRAGNASASA [FS-2839] | 10.1 (active) | 10.8 (active) | 9.23 (active)
43 | CADPSRSRRRAGNASASA [FS-1448] | 0.778 (inactive) | 3.15 | 3.47
44 | CAKTSRSRRRAGNASASA [FS-1225] | 5.45 (active) | 6.99 (active) | 6.15 (active)

Reference: the supplement of paper PMC3545927
